Mito fusion yeast – blocks mitochondrial division or promotes mitochondrial fusion; S. cerevisiae fusion-defective mutant growth rescue, CellTiterGlo 48 h; Potency, µM (top dose mostly 46.1 µM), usual class: activators; 320,000 tested, 0.23% active; also: nearly all actives have a fitted effect of over 45% in size
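Luminescent cell viability in 1536-well qHTS format served as the measure of rescued growth in ts fusion-mutant S. cerevisiae cultured on non-fermentable YPEG for 48 hours at 37C.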
FUS yeast rescue – FUS proteinopathy suppression in yeast. 390,000 tested, 0.24% active. S. cerevisiae FUS-expressing, growth rescue, OD600, 24 h. AID 1347120. Potency, µM (highest dose often 76.6 µM), actives largely listed as activators; also: nearly all actives have a fitted effect of over 55% in size
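Read-out: OD at 600 nm after 24hr at 30C, reporting rescue of FUS-induced yeast toxicity. Cells at OD 0.005 in galactose (2%) minimal medium; compounds tested in a dilution series; CP55940 titration from 92uM final as control.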
aSyn rescue – rescues yeast growth from alpha-synuclein toxicity; 370,000 tested, 0.14% active; Yeast expressing alpha-synuclein, growth rescue, BacTiter-Glo, 24 h; Potency, µM (top dose mostly 46.1 µM), usual class: activators; also: nearly all actives have a fitted effect of over 65% in size
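Galactose-induced alpha-syn yeast (OD600=0.02, raffinose-pregrown) + pinned cpd, 24 hr, 30 deg C; growth by BacTiter-Glo luminescence. Growth restoration scores as activation.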
Abeta rescue – compounds reversing amyloid beta toxicity in yeast; yeast expressing A-beta42, growth rescue, OD600, 48 h; response scale: 0% DMSO, 100% iron-clioquinol control; Potency, µM (top dose mostly 46.1 µM), actives largely listed as activators; 410,000 tested, 0.063% active; AID 1347071; also: nearly all actives have a fitted effect of over 55% in size
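Yeast growth medium received pinned compounds, then yeast cells expressing toxic A-beta were added; plates incubated at 30 C for 48 hr. Growth read as absorbance at 600 nm, normalized to DMSO and equimolar FeCl3 plus clioquinol controls.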
TDP43 rescue – inhibitors of TDP-43 toxicity in yeast; TDP-43 expressing yeast growth rescue, BacTiter-Glo, 24 h; Potency, µM (top dose mostly 46.1 µM), most hits filed as activators; 410,000 tested, 1.8% active; AID 652104; also: nearly all actives have a fitted effect of over 50% in size
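In this qHTS, compounds that restore growth of yeast expressing TDP-43 appear as activators. Cells (OD600=0.02, galactose medium, raffinose-pregrown) are incubated with compound 24 hr at 30 deg C and growth is quantified by BacTiter-Glo.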
Large screens that a line does not name were inactive. The list is not random: actives were taken first. Their share in the collection is about 2.2%. Calls follow the shape of the dose curve; as a rule, active = well fitted curve in the direction sought with a large enough effect; inconclusive = small, poorly fitted or top-dose-only effect, or another doubt; inactive = no such curve, though single readings can be large; an effect the other way counts as inactive or inconclusive.

CCCCCCCNC(=O)C1(CC2CC(c3ccc(Cl)cc3)=NO2)CCN(C(=O)CCCCCBr)CC1 (stereo not given)	FUS yeast rescue 32µM
COc1ccc2c(c1)C/C(=C\c1ccc(N(C)C)cc1)C2=O	none (no result: Mito fusion yeast, FUS yeast rescue, Abeta rescue, TDP43 rescue)
C=C(C)Cn1c(=O)c2c(nc3n2CCN3c2ccc(CC)cc2)n(C)c1=O	none (no result: Mito fusion yeast, aSyn rescue)
CC(C)CCNc1nc(Nc2ccccc2)c2cnn(C)c2n1	FUS yeast rescue inconclusive, TDP43 rescue 17.8µM (no result: Mito fusion yeast, aSyn rescue)
CCN(CC)c1nc(-c2ccccc2)ncc1S(=O)(=O)c1ccc(C)cc1	none
CCOc1sc2nc(C)n(CC(=O)Nc3cccc(C)c3)c(=O)c2c1C	none (no result: Mito fusion yeast, aSyn rescue)
CCOC(=O)/C(C#N)=C\c1cn(C)c2ccccc12	none
COc1ccccc1N1CCN(C(=O)c2oc3cc(C)c(C)cc3c2C)CC1	none
Cc1nn(-c2ccccc2)c2c1N(CCCC(=O)NCc1ccc(OC(C)C)cc1)C(=O)CS2	TDP43 rescue 28µM (no result: Mito fusion yeast, aSyn rescue)
O=C(Cn1c(=O)nc(-c2ccccc2)c2ccccc21)Nc1cccc(C(F)(F)F)c1	none (no result: Mito fusion yeast, aSyn rescue)
CC(=O)c1ccc(Sc2ccccc2)c([N+](=O)[O-])c1	Mito fusion yeast inconclusive, TDP43 rescue 11.2µM
COc1ccc(N2C(=O)CC(N3CCC(O)(c4ccc(Br)cc4)CC3)C2=O)cc1 (stereo not given)	TDP43 rescue 20µM
Cc1ccc(S(=O)(=O)NCCC(=O)N2CCN(c3ccccc3)CC2)cc1C	TDP43 rescue inconclusive (no result: Mito fusion yeast)
Cc1ccc(Sc2ccc(CO)cc2[N+](=O)[O-])cc1	TDP43 rescue 14.1µM
ClCc1nc2ccccc2c2ccccc12	TDP43 rescue 14µM
C=C1CC2(CC(c3ccccc3)OC(c3ccccc3)C2)OC1=O (stereo not given)	TDP43 rescue 10µM (no result: Mito fusion yeast, FUS yeast rescue)
C=CCNc1nc(-c2ccc(Cl)cc2)cs1	TDP43 rescue 11µM
COc1ccc2nc3oc(C(=O)N4CC(C)CC(C)C4)cc3cc2c1 (stereo not given)	TDP43 rescue 13µM
CN(C)c1ccc(CNC(=O)Cn2ccc3cc(S(=O)(=O)N4CCCCCC4)ccc32)cc1	none (no result: Mito fusion yeast, aSyn rescue)
CCCCNC(=O)c1ccc2c(c1)ncn2-c1cc(OC)ccc1OC	none (no result: Mito fusion yeast, aSyn rescue)
COc1cccc(N/C=C/C(=O)c2ccc(OC)c(OC)c2)c1	aSyn rescue inconclusive
Cc1ccc(C(=O)c2coc3ccc(O)c(Cl)c23)cc1	TDP43 rescue 16µM
Cc1cc(NC(=O)N2CCC(CN3CCOCC3)CC2)ccc1Br	none (no result: Mito fusion yeast, aSyn rescue)
CC(=O)c1ccc(NC(=S)N2c3ccccc3CC2C)cc1 (stereo not given)	aSyn rescue inconclusive, TDP43 rescue 16µM
Nc1cc([N+](=O)[O-])cc(N)c1N	none (no result: Mito fusion yeast, FUS yeast rescue, Abeta rescue, TDP43 rescue)
O=C(CCCCCBr)N1CCC(CC2CC(c3ccc(Cl)cc3)=NO2)(C(=O)NCC2CCCCC2)CC1 (stereo not given)	none
COc1ccc(CNC(=O)C2=C(C)C(=O)OC23CCN(C(C)=O)CC3)cc1	none (no result: Mito fusion yeast, aSyn rescue)
COc1cccc(CNC(=O)C(Cc2ccccc2)n2cccc2)c1 (stereo not given)	none
COc1ccc(C2=CCN(C)C(=O)N2c2ccc([N+](=O)[O-])cc2)cc1	none (no result: Mito fusion yeast, aSyn rescue, Abeta rescue, TDP43 rescue)
COc1ccc(Cl)cc1S(=O)(=O)Nc1noc2ccccc12	TDP43 rescue 10µM
Nc1cc2c(cc1[N+](=O)[O-])-c1ccccc1C2=NO	TDP43 rescue 3.5µM (no result: Mito fusion yeast, FUS yeast rescue)
Cc1cc(C)c(S(=O)(=O)NCC(c2ccco2)S(=O)(=O)c2ccccc2)c(C)c1 (stereo not given)	none (no result: Mito fusion yeast, aSyn rescue)
COc1ccc2nc(-c3ccccc3)cc(C(=O)OCC(=O)N3CCCCC3)c2c1	Mito fusion yeast inconclusive, FUS yeast rescue inconclusive, TDP43 rescue inconclusive
CC1CCc2sc3nc(NCc4ccco4)n4ncnc4c3c2C1 (stereo not given)	TDP43 rescue 25.1µM
COc1cccc(N2CCN(C3CC(=O)N(c4ccc(F)c(Cl)c4)C3=O)CC2)c1 (stereo not given)	TDP43 rescue 13µM
Cc1csc(NC(=O)C(Cc2ccccc2)n2cccc2)n1 (stereo not given)	Abeta rescue inconclusive, TDP43 rescue 13µM
CN(C)C(CNc1ncnc2sc3c(c12)CCCC3)c1ccco1 (stereo not given)	FUS yeast rescue inconclusive
COc1ccc([N+](=O)[O-])cc1NC(=O)CSCc1ccccc1C	TDP43 rescue 13µM (no result: FUS yeast rescue)
c1coc(CNc2ncnc3sc4c(c23)CCCCC4)c1	TDP43 rescue 12.6µM
